In PubChem BioAssay (NCATS) one finds Potency data, which are given here for 40 molecules.

Results filed as inconclusive are left out. A call without a number means that no potency is given here. Active and inactive are the calls of the source. The call rests on the fitted dose curve; in most records, active means well fitted cell-killing curve with a large enough effect; inconclusive means small, poorly fitted or top-dose-only effect, or effect the other way; inactive means no such curve, though single readings can be large or run the other way.
Potency means the concentration at half of the fitted maximal effect.

This test can be described thus: Quantitative High-Throughput drug screen in 47 multiple myeloma cell lines against the NCATS MIPE library collection: XG6_PLB cell viability assay (AID 1919865). Further: nearly all actives have a fitted effect of over 40% in size. As to conditions: XG6 myeloma viability, CellTiter-Glo ATP luminescence, 48 h; series mostly up to 45.8 µM. From the text:
PI: Beverly A. Mock Ph.D.
Laboratory of Cancer Biology and Genetics,
Center for Cancer Research, National Cancer Institute,
National Institute of Health, Bethesda, Maryland
Drug resistance and disease progression are common in multiple myeloma (MM) patients, underscoring the need for new therapeutic combinations. […] We hypothesized that effective combinations would reduce MYC expression and enhance p16 activity. […] These preclinical data identify potentially useful drug combinations for evaluation in drug-resistant MM and reveal potential mechanisms of combined drug sensitivity.
Described herein is the primary MIPE qHTS used to cherrypick compounds. Validated compounds were then further tested for potential synergistic activiy.
[1] Peat TJ, Gaikwad SM, Dubois W, Gyabaah-Kessie N, Zhang S, Gorjifard S, Phyo Z, Andres M, Hughitt VK, Simpson RM, Miller MA, Girvin AT, Taylor A, Williams D, D'Antonio N, Zhang Y, Rajagopalan A, Flietner E, Wilson K, Zhang X, Shinn P, Klumpp-Thomas C, McKnight C, Itkin Z, Chen L, Kazandijian D, Zhang J, Michalowski AM, Simmons JK, Keats J, Thomas CJ, Mock BA. Drug combinations identified by high-throughput screening promote cell cycle transition and upregulate Smad pathways in myeloma. Cancer Lett. 2023 Aug 1;568:216284. doi: 10.1016/j.canlet.2023.216284. Epub 2023 Jun 24. PMID: 37356470; PMCID: PMC10408729.
SEQUENCE No. (e.g., 1, 2, 3, etc.); […] (e.g., Cells, Incubation, Reagent, etc.); VALUE and DESCRIPTION.
1; Cells; 5 uL; white, solid bottom 1536-well Greiner assay plate.
2; Compounds; 23 nL; Kalypsis pin tool (Wako USA) equipped with a 1536-well pin head to transfer to the assay plates.
3; Incubation; 48 hours; 37C incubation.
4; Reagent;5uL; CellTiter Glo (Promega).
5; Detector; 425V; Luminescence; Viewlux PerkinElmer.
NOTES (numbers refer to Sequence numbers above)
1. The cell-based screening methods employed in this study were like those previously published. Briefly, the corresponding myeloma cell lines were screened in 1,536-well plates with 500 cells, 5-uL per well for inhibition of cell viability (assessed by measuring ATP levels with CellTiterGlo).
2. NCATS MIPE 4.0 library of approved and investigational drugs were added using the Kalypsis pin tool. Wells treated with DMSO only for 100% viability and media only for 0% viability were used as controls.
3. The assay plates were covered and incubated for 48 hours in a 37C, 5% CO2 incubator with controlled humidity.
4. After 48 hours, CellTilter-GloTM luminescent substrate mix (Promega) reagent was added to the assay plate and plates we incubated for 5 min at room temperature.
5. Signal was measured as median relative luminescence units on a ViewLux (PerkinElmer) multiplate reader.
[1] Heske CM, Davis MI, Baumgart JT, Wilson K, Gormally MV, Chen L, Zhang X, Ceribelli M, Duveau DY, Guha R, Ferrer M, Arnaldez FI, Ji J, Tran HL, Zhang Y, Mendoza A, Helman LJ, Thomas CJ. Matrix Screen Identifies Synergistic Combination of PARP Inhibitors and Nicotinamide Phosphoribosyltransferase (NAMPT) Inhibitors in Ewing Sarcoma. Clin Cancer Res. 2017 Dec 1;23(23):7301-7311. doi: 10.1158/1078-0432.CCR-17-1121. Epub 2017 Sep 12. PMID: 28899971; PMCID: PMC6636827.
On to `CC(C)[C@]12O[C@@H]1[C@@H]1O[C@]13[C@]1(O[C@H]1C[C@@H]1C4=C(CC[C@@]13C)C(=O)OC4)[C@H]2O`, for which the Potency entry is “inactive”.
As to `C[C@]12CCC(=O)C(O)=C1CC[C@@H]1[C@H]3CCC(=O)[C@@]3(C)CC[C@@H]12`, the Potency entry is “inactive”.
`Oc1ccc2c3c1O[C@H]1c4[nH]c5c(c4C[C@@]4(O)[C@@H](C2)N(CC2CC2)CC[C@]314)C[C@@]1(O)[C@H]2Cc3ccc(O)c4c3[C@@]1(CCN2CC1CC1)[C@H]5O4`: the Potency result is “inactive”.
Regarding `CCN(CC)C(=O)c1ccc(C2=CC3(CCNCC3)Oc3cccc(O)c32)cc1`, the Potency result was “inactive”.
Consider `COc1ccc(N(C(=O)Oc2c(C)cccc2C)c2ccnc(Nc3ccc(N4CCN(C)CC4)cc3)n2)c(OC)c1`, for which the Potency was 0.332 µM (active).
As for `C=C[C@@H]1CN2CCC1C[C@@H]2[C@@H](O)c1ccnc2ccccc12` (stereo not given in full), the Potency is 18.7 µM (active).
With `CCOP(=O)(OCC)C(C)NC(=O)N(CCCl)N=O` (stereo not given), the Potency result was “inactive”.
On to `COC1=C[C@@H]2[C@@H]3Cc4ccc(OC)c(O)c4[C@]2(CCN3C)CC1=O`, for which the Potency is 1.18 µM (active).
For `COc1cc([C@@H]2c3cc4c(cc3[C@@H](O)C3COC(=O)C32)OCO4)cc(OC)c1O` (stereo not given in full), the Potency is 0.0148 µM (active).
As for `C[C@]12CC[C@H]3[C@@H](CCC4=CC(=O)CC[C@@]43C)[C@H]1CC[C@H]2O`, the Potency entry is “inactive”.
Then `CC[C@@H]1[C@@H](C)O[C@@](O)([C@@H](C)[C@H](O)[C@H](C)[C@H]2OC(=O)C=CC=C[C@@H](C)[C@@H]([C@@H](C)[C@@H](O)[C@H](C)[C@@]3(O)C[C@H](O[C@H]4C[C@H](O)[C@H](O)[C@H](C)O4)[C@H](CC)[C@@H](C)O3)OC(=O)C=CC=C[C@@H]2C)C[C@H]1O[C@H]1C[C@H](O)[C@H](O)[C@H](C)O1`, with 0.469 µM (active); and `C[C@]12Cc3cn[nH]c3C[C@@H]1CC[C@@H]1[C@H]2CC[C@@]2(C)[C@H]1CC[C@]2(C)O`, with “inactive”.
The entry for `CCOC(=O)c1cncn1[C@H](C)c1ccccc1` is “inactive”; for `CC(=Cc1csc(C)n1)[C@@H]1C[C@H]2O[C@]2(C)CCC[C@H](C)[C@@H](O)[C@@H](C)C(=O)C(C)(C)[C@@H](O)CC(=O)O1` it is “inactive”; for `CC(=CCCC1=CCC(C2=CC(=O)OC2O)OC1O)CCC1=C(C)CCCC1(C)C` (stereo not given) it is 16.6 µM (active).
With `CO[C@H]1CCC(O[C@H]2C[C@H]([C@]3(C)CC[C@]4(C[C@H](O)[C@@H](C)[C@@H]([C@@H](C)C=C(C)C(=O)[C@H](C)C[C@H](C)C(=O)O)O4)O3)O[C@]3(O[C@@H]([C@H]4O[C@@](O)(CO)[C@H](C)C[C@H]4C)C[C@H]3C)[C@H]2C)O[C@H]1C` (stereo not given in full), the Potency was 0.418 µM (active).
Then `CSCC[C@@H](NC(=O)[C@@H](Cc1ccccc1)NC(=O)CNC(=O)CNC(=O)[C@@H](N)Cc1ccc(O)cc1)C(=O)O`, with “inactive”; and `CC(C)N(CCNC(=O)CN1CCCC1=O)C(C)C`, with “inactive”; and `C[C@@H]1O[C@@H](O[C@@H]2C=C3CC[C@@H]4[C@@H](CC[C@]5(C)[C@H](c6ccc(=O)oc6)CC[C@@]45O)[C@@]3(C)CC2)[C@H](O)[C@H](O)[C@H]1O`, with 0.0166 µM (active).
Then `C1=C2CCCN[C@H]2[C@@H]2C[C@H]1[C@@H]1CCCCN1C2`, with “inactive”; and `CC=C(C)C(=O)N[C@@H](c1ccccc1)[C@@H](O)C(=O)O[C@H]1C[C@@]2(O)[C@@H](OC(=O)c3ccccc3)[C@@H]3[C@]4(OC(C)=O)CO[C@@H]4C[C@H](O)[C@@]3(C)C(=O)[C@H](OC(C)=O)C(=C1C)C2(C)C`, with “inactive”.
Then `COc1cc2cc(c1Cl)N(C)C(=O)C[C@H](OC(=O)C(C)C)[C@]1(C)O[C@H]1[C@H](C)[C@@H]1C[C@@](O)(NC(=O)O1)[C@H](OC)C=CC=C(C)C2`, with “inactive”; and `CC1=NN=C(c2ccc(N)cc2)c2cc3c(cc2C1)OCO3`, with “inactive”; and `O=S(=O)(F)Cc1ccccc1`, with 0.743 µM (active).
Regarding `CN1CCN(c2ccc([N+](=O)[O-])c3no[n+]([O-])c23)CC1`, the Potency is 20.9 µM (active).
As for `COc1cccc2c1[C@]13CCN(CC4CC4)[C@H](C2)[C@]1(OC)CCC(=O)C3`, the Potency entry is “inactive”.
As to `O=c1[nH]c2ccc(Cl)cc2c(N[C@@H]2CN3CCC2CC3)c1-c1nc2ccccc2[nH]1`, the Potency is 0.0372 µM (active).
The figure for `COc1ccc2c(c[n+](C)c3c4cc5c(cc4ccc23)OCO5)c1OC` is 5.26 µM (active); for `O=C(Oc1ccc([N+](=O)[O-])cc1)N1CCN(Cc2cccc(Oc3ccccc3)c2)CC1` it is 23.5 µM (active); for `CC(C)(C)[C@]1(O)C[C@@H]2OC(=O)C[C@@]23C(=O)O[C@@H]2OC(=O)[C@H](O)C213` (stereo not given in full) it is “inactive”.
With `O=S(=O)(CC1CS1)c1ccc(Oc2ccccc2)cc1` (stereo not given), the Potency is 13.2 µM (active).
Regarding `c1ccc2c(CN3CCNCC3)cccc2c1`, the Potency result is “inactive”.
Turning to `CC(C)(O)C=CC(=O)[C@](C)(O)[C@H]1[C@H](O)C[C@]2(C)[C@@H]3CC=C4[C@@H](C=C(O)C(=O)C4(C)C)[C@]3(C)C(=O)C[C@@]12C`, the Potency was 0.0662 µM (active).
With `Clc1ccccc1C(c1ccccc1)(c1ccccc1)n1cccn1`, the Potency result is “inactive”.
Then `COCC1(CO)C(=O)C2CCN1CC2` (stereo not given), with 1.66 µM (active); and `CC(C)(O)C(=O)Nc1ccc([N+](=O)[O-])c(C(F)(F)F)c1`, with 3.32 µM (active); and `CCc1c(C(=O)C(N)=O)c2c(OCC(=O)O)cccc2n1Cc1ccccc1`, with “inactive”.
As for `O=C(N[C@H]1CN2CCC1CC2)c1ccc(Cl)cc1`, the Potency is 8.33 µM (active).
On to `CCOC(=O)c1c(C(C#N)=CN)c2ccc(Cl)c(Cl)c2n1C`, for which the Potency result was “inactive”.
With `NC1=NC(=O)N2CC12` (stereo not given), the Potency was 9.35 µM (active).
